What all share (assay): DAPPL (digital affinity profiling via proximity ligation, sequencing); 10 mM Tris-HCl pH 7.5, 50 mM NaCl, 1 mM DTT, 4% glycerol, room temperature, 30 min; GST-TFs on glutathione beads, 16-mer random dsDNA library, 0.1% formaldehyde crosslink after washing; high values mean tight binding
What all share (conditions): protein: recombinant; tags: N-terminal GST; dsDNA, one strand shown

The target in experiment [1] is T1, FLI1 (Homo sapiens, UniProt Q01543 1-452).
T1 sequence: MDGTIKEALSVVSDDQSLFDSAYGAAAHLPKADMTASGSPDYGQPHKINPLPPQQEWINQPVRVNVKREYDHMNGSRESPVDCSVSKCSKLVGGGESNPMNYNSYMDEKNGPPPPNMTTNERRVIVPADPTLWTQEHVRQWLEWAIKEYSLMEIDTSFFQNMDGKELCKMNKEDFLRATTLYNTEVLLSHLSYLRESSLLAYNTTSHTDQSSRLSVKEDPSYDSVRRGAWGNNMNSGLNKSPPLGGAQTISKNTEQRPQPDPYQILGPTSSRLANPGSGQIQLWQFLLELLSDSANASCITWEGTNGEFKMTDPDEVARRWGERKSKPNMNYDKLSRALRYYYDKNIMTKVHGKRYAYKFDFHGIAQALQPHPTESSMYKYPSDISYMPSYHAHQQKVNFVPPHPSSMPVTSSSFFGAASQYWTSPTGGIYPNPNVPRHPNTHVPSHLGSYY
In short, it runs like this:
(§1)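 GST fusions of human transcription factors were expressed in yeast and captured with glutathione beads. Once given DNA barcodes and pooled alongside a tag-only sample, they were incubated for 30 min at room temperature with 200 nmole of a random double-stranded 16-mer DNA library in Tris/NaCl/DTT/glycerol buffer, then washed, crosslinked (0.1% formaldehyde), proximity-ligated, PCR-amplified and sequenced on an Illumina NextSeq500. The binding signal of each hexamer is its read frequency for a factor divided by its frequency for the tag-only sample.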

For experiment [2], the target named is T2, ELK1 (Homo sapiens, UniProt P19419 1-428).
T2 sequence: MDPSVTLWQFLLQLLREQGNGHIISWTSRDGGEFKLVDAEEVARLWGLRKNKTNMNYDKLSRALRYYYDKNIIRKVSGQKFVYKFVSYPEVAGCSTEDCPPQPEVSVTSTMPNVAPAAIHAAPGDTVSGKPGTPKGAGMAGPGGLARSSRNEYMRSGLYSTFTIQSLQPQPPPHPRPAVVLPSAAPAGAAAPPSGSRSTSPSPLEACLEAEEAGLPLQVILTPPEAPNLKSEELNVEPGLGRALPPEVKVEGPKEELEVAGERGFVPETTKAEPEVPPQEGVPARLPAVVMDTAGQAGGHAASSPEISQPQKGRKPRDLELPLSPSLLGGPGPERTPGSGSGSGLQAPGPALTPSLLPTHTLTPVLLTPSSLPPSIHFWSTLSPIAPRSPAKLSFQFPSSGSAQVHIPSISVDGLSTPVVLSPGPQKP
In short, it runs like this:
as §1

For experiment [3], the target named is T3, GABPA (Homo sapiens, UniProt Q06546 1-454).
T3 sequence: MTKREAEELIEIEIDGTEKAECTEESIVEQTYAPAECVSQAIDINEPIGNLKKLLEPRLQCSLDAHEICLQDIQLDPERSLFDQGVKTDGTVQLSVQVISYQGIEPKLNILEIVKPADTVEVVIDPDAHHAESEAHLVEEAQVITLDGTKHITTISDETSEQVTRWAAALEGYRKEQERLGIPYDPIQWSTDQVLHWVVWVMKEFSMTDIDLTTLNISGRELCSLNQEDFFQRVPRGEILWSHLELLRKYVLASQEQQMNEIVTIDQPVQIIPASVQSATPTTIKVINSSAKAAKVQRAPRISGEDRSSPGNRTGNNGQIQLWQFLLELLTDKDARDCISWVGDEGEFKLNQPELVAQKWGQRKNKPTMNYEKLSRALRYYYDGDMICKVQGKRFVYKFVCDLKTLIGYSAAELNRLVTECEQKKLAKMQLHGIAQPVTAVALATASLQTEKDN
In short, it runs like this:
as §1

Experiment [4] addresses T4, ERG (Homo sapiens, UniProt P11308 1-479).
T4 sequence: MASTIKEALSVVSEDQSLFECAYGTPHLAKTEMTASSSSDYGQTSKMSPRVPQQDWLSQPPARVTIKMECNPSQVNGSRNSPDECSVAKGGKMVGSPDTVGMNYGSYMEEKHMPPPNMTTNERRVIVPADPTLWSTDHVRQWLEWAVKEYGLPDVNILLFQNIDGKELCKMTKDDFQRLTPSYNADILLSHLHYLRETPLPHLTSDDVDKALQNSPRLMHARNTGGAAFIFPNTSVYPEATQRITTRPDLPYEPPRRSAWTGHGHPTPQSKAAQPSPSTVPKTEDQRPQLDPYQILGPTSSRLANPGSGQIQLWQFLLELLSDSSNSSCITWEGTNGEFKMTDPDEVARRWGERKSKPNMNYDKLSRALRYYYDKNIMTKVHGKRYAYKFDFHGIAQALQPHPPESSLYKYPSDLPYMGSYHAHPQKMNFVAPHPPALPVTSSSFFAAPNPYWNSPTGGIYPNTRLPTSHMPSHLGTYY
In short, it runs like this: as §1

Experiment [5] deals with ELF1 (Homo sapiens, UniProt P32519 1-619). In short, it runs like this: as §1
Chain of ELF1 (P32519 whole entry): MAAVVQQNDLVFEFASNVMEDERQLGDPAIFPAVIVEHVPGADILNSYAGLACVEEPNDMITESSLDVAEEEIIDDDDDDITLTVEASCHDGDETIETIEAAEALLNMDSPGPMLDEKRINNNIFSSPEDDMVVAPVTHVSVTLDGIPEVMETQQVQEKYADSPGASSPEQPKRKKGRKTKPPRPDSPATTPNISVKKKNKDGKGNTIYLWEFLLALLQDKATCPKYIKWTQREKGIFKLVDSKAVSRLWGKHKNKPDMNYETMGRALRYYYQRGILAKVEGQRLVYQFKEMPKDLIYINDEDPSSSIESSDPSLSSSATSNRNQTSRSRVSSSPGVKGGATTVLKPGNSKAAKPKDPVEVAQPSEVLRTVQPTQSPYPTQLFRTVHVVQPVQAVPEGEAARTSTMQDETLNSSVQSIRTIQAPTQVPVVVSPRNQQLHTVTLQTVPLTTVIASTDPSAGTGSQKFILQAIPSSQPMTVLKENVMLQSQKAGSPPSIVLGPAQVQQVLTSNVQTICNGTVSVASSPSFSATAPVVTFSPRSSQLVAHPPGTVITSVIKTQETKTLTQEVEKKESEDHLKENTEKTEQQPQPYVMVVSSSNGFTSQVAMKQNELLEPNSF
Experiment [6] deals with T5, EHF (Homo sapiens, UniProt Q9NZC4 1-300).
T5 sequence: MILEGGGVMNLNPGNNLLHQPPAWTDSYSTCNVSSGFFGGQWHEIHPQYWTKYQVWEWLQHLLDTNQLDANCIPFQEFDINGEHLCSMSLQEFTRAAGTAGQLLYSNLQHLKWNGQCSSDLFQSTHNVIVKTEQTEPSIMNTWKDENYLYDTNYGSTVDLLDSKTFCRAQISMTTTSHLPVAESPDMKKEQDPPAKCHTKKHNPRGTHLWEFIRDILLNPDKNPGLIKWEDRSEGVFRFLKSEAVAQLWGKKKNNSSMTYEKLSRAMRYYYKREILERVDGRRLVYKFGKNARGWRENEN
The method, boiled down: as §1

Experiment [7] addresses SPI1 (Homo sapiens, UniProt P17947 1-270). The method, boiled down:
as §1

For experiment [8], the target named is SPIB (Homo sapiens, UniProt Q01892 1-262). The method, boiled down:
as §1

The target of experiment [9] is T6, ELK3 (Homo sapiens, UniProt P41970 1-407).
T6 sequence: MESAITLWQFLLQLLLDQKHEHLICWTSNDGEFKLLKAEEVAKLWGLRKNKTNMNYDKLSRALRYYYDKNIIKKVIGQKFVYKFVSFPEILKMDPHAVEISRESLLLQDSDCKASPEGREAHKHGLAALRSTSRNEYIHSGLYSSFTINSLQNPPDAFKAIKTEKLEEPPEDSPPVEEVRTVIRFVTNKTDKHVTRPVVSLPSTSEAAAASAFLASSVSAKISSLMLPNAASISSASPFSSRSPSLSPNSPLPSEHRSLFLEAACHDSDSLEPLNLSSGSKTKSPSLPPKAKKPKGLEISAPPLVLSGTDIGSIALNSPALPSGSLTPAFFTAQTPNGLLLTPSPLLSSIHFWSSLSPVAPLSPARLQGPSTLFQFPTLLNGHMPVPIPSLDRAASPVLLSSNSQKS
The method, boiled down:
as §1

Experiment [10] deals with T7, FEV (Homo sapiens, UniProt Q99581 1-238).
T7 sequence: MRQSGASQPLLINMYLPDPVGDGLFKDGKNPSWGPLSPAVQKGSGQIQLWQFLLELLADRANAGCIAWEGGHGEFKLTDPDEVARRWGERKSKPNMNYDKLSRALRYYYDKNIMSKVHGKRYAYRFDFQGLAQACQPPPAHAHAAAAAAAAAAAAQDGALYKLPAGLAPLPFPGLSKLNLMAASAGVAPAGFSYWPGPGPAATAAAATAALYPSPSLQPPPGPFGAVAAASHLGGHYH
In short, it runs like this:
as §1

The target in experiment [11] is ETV5 (Homo sapiens, UniProt P41161 1-510). In short, it runs like this:
as §1

In experiment [12] the target is T8, SPIC (Homo sapiens, UniProt Q8N5J4 1-248).
T8 sequence: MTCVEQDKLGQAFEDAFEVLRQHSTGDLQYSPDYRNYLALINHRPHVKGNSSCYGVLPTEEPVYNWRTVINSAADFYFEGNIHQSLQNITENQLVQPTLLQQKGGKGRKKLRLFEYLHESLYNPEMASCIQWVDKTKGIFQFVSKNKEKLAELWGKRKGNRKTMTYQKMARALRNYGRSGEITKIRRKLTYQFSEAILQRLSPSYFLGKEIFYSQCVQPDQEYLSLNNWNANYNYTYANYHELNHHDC
In short, it runs like this:
as §1

Experiment [13] addresses ELF4 (Homo sapiens, UniProt Q99607 1-663). In short, it runs like this: as §1
The target in experiment [14] is T9, ELK4 (Homo sapiens, UniProt P28324-2 1-405).
T9 sequence: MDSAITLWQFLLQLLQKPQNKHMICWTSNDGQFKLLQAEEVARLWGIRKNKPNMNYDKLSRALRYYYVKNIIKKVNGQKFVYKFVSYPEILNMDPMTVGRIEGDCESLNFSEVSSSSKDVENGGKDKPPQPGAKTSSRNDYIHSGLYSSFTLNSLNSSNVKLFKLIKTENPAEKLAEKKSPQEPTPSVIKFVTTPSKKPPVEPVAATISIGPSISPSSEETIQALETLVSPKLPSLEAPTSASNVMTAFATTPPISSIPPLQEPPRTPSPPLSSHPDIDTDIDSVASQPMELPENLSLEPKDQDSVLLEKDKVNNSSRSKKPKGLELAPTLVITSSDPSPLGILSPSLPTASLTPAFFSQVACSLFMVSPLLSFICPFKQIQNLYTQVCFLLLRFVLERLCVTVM
The method, boiled down: as §1

Experiment [15] concerns the target T10, ETV2 (Homo sapiens, UniProt O00321 1-342).
T10 sequence: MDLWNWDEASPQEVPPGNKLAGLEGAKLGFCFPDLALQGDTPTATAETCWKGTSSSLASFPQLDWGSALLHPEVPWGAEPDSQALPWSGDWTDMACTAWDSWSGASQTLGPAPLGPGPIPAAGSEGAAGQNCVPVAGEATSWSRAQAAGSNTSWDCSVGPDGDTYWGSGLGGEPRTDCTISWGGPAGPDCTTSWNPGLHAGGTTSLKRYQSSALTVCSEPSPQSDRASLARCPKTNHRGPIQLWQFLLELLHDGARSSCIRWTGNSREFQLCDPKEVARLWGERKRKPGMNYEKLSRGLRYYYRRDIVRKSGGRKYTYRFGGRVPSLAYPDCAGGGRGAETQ
In short, it runs like this:
as §1

Experiment [16] addresses T11, ELF3 (Homo sapiens, UniProt P78545 1-371).
T11 sequence: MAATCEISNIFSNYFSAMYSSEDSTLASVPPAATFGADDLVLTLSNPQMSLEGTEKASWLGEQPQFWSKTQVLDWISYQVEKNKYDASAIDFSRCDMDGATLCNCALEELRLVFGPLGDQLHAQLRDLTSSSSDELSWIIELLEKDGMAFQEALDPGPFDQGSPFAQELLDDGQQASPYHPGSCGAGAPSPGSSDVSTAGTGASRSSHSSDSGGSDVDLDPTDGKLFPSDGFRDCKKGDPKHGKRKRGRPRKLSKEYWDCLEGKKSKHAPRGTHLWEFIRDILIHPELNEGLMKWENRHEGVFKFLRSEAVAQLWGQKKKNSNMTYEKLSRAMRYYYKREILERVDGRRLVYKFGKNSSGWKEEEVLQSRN
In short, it runs like this: as §1

In experiment [17] the target is ETV1 (Homo sapiens, UniProt P50549 1-477). In short, it runs like this:
as §1

Chain of ETV5 (P41161 whole entry): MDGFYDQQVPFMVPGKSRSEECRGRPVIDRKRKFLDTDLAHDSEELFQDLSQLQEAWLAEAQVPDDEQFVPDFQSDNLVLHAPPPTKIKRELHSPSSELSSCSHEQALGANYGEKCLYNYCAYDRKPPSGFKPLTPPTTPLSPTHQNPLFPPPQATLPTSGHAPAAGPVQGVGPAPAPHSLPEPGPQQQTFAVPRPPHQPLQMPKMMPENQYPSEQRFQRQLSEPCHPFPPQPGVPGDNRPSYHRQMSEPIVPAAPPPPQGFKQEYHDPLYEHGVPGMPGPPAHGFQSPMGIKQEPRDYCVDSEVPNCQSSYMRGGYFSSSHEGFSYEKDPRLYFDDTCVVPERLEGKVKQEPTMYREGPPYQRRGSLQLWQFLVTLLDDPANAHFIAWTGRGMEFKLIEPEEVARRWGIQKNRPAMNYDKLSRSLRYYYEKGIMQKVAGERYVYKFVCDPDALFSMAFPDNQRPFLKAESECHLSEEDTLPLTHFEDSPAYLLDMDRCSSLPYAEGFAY
Chain of SPIB (Q01892 whole entry): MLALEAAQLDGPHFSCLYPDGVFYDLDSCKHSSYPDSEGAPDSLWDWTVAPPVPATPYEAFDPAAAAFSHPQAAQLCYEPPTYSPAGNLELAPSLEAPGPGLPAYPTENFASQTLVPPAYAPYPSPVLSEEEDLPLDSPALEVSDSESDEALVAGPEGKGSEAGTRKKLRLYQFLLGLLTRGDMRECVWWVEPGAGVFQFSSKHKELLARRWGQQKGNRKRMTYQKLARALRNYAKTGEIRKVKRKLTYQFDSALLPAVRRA
Chain of ELF4 (Q99607 whole entry): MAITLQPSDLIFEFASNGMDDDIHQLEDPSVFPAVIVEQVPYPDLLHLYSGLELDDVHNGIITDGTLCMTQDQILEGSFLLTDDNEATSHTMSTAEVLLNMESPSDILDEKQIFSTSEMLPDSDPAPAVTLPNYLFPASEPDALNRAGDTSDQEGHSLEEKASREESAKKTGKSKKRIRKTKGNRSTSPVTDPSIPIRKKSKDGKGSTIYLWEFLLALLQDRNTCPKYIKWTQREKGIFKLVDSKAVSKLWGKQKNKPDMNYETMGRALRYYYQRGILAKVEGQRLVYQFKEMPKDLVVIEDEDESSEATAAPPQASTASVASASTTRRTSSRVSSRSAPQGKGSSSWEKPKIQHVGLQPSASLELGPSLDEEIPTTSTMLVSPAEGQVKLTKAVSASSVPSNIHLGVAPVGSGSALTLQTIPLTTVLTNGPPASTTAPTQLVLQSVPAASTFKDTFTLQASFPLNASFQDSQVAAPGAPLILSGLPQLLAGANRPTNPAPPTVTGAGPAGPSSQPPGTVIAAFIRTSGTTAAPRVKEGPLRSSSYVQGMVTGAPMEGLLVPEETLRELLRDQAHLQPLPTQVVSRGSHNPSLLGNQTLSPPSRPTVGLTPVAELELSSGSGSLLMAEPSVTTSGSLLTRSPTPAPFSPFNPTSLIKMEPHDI
Chain of ETV1 (P50549 whole entry): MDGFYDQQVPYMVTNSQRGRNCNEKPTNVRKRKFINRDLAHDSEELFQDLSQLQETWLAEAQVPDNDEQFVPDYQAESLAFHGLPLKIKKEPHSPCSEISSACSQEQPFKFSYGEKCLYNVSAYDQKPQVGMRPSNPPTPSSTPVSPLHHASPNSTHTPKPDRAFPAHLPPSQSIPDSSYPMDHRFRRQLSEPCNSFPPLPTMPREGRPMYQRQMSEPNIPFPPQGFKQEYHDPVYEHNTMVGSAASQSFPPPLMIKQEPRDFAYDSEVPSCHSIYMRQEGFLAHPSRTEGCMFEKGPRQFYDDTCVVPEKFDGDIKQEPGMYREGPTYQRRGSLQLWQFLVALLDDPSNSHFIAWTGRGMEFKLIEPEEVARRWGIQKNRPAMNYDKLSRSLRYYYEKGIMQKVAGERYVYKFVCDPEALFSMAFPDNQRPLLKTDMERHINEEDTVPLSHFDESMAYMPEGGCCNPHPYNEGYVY

For the sequence CACACT, the binding signal in [1] was 1.18 fold enrichment (6-mer frequency, TF over GST control); in experiment [2], 1.11 fold enrichment (6-mer frequency, TF over GST control); in experiment [3], 1.17 fold enrichment (6-mer frequency, TF over GST control); in [4], 1.18 fold enrichment (6-mer frequency, TF over GST control); in experiment [5], 1.21 fold enrichment (6-mer frequency, TF over GST control); in experiment [6], 1.2 fold enrichment (6-mer frequency, TF over GST control). For the same sequence, the binding signal was 1.16 fold enrichment (6-mer frequency, TF over GST control) in experiment [7]; 1.14 fold enrichment (6-mer frequency, TF over GST control) in experiment [8]; 1.24 fold enrichment (6-mer frequency, TF over GST control) in [9]; 1.21 fold enrichment (6-mer frequency, TF over GST control) in experiment [10]; 1.23 fold enrichment (6-mer frequency, TF over GST control) in experiment [11]; 1.13 fold enrichment (6-mer frequency, TF over GST control) in experiment [12]. The binding signal in [13] was 1.23 fold enrichment (6-mer frequency, TF over GST control); in [14], 1.13 fold enrichment (6-mer frequency, TF over GST control); in [15] it was 1.14 fold enrichment (6-mer frequency, TF over GST control); in experiment [16], 1.21 fold enrichment (6-mer frequency, TF over GST control); in experiment [17] it was 1.14 fold enrichment (6-mer frequency, TF over GST control).

Source of the values: PMC7862700, “An all-to-all approach to the identification of sequence-specific readers for epigenetic DNA modifications on cytosine”.
